Out of some 300,000 compounds screened, about 3,200 (1.1%) were called active. What follows is part of a selection rich in actives, with near analogues and random picks from the rest. A number with no mark means an inactive call. No stated cut-off is given here; in the data, active means inhibition above about 75%; inconclusive means no clear call, values can overlap the other calls; inactive means below that; tested in HMLE shEcad cells.
Assay: cancer stem cell viability inhibitors, primary screen, luminescence (AID 2717)
Conditions: cancer stem cell-like cells viability, at 7.5 µM, stronger effect = higher value
In the case of `CC(Cc1ccccc1)NCCC(c1ccccc1)c1ccccc1` (stereo not given), the inhibition is reported as 86.3% (active). In the case of `Cc1ccc(-n2c(C)cc(/C=C3\C(=O)NC(=O)N(C)C3=O)c2C)cc1C`, the inhibition is reported as -18.6%. In the case of `CCCCCCCCCCCCn1ccc(=N)cc1`, the inhibition is reported as 102% (active). For `O=C(O)COc1ccccc1/C=C1\C(=O)NC(=O)N(CCC2=CCCCC2)C1=O`, the inhibition was -7.06%. Work on `COC(=O)C1=C(c2c(C)noc2C)C[C@@H]2CC[C@H]1N2C(=O)NCc1ccc2c(c1)OCO2` yielded an inhibition of 2.81%. With `O=C1C2(Cl)C3(Cl)C4(Cl)C(Cl)(Cl)C5(Cl)C3(Cl)C1(Cl)C5(Cl)C24Cl` (stereo not given) the inhibition was 101% (active). In the case of `COC(=O)C1=C(c2ccc(F)cc2OCc2ccccc2)C[C@@H]2CC[C@H]1N2C(=O)NCc1ccc(Cl)cc1`, the inhibition is reported as 15.5%. Compound `COC(=O)C1=C(c2ccc(F)cc2OCc2ccccc2)C[C@@H]2CC[C@H]1N2C(=O)NCc1ccc2[nH]ccc2c1` has an inhibition of 9.97%. With `COc1ccc(-c2nn(CCC#N)cc2C(=O)O)cc1` the inhibition was 1.09%. For `CC(Cc1ccccc1)NC=O` (stereo not given), the inhibition was -4.89%. Work on `COC(=O)C1=C(c2ccccc2OCc2ccccc2)C[C@@H]2CC[C@H]1N2C(=O)NCc1ccc(OC)cc1` yielded an inhibition of 6.19%. `COc1ccc(Br)cc1CNCCc1cccc(Cl)c1` showed an inhibition of 35.5%. For `C[C@]12CC[C@H](O)C[C@H]1CC[C@@H]1C2CC[C@]2(C)[C@@H](C3=CC(=O)OC3)[C@@H](O)C[C@]12O` (stereo not given in full), the inhibition was 85% (active). Work on `COC(=O)C1=C(c2ccc(-c3ccccc3)c(F)c2)C[C@@H]2CC[C@H]1N2C(=O)NCc1ccc(F)cc1` yielded an inhibition of 36.3%. For `CCC1(C)CC(CCNCc2ccc(N(C)C)cc2)(c2ccc(F)cc2)CCO1` (stereo not given), the inhibition was 15%. For `CC(Cc1cccs1)NCc1ccc(Cl)cc1` (stereo not given), the inhibition was -5.86%. Compound `C[C@]12CCC3C(CC[C@H]4C[C@@H](O)CC[C@]34C)C1C[C@@H](O)[C@H]2O` (stereo not given in full) has an inhibition of -9.01%. With `O=C1NC(=O)N(CCc2ccc(F)cc2)C(=O)/C1=C/C=C/c1ccccc1` the inhibition was 89.8% (active). In the case of `Cc1ccc(P(=S)(c2ccc(C)o2)N2CCOCC2)o1`, the inhibition is reported as 76.5% (active). `N#Cc1ccc(Cn2cc(C(=O)c3ccco3)c3ccccc32)cc1` showed an inhibition of 6.82%. `CCC(=O)c1ccc(OCC(=O)N2CCN(CC(=O)Nc3ccc(C)cc3)CC2)cc1` gave an inhibition of -4.41%. Compound `Nc1ccc([N+](=O)[O-])cc1` has an inhibition of 22.2%. `C[C@]12CC[C@H](O)CC1=C([N+](=O)[O-])CC1C2CC[C@@]2(C)C1CC[C@@H]2O` (stereo not given in full) showed an inhibition of 19.8%. `O=C1NC(=O)N(Cc2ccco2)C(=O)/C1=C\c1ccc(-c2ccc(F)cc2)o1` gave an inhibition of -3.26%. `COC(=O)C1=C(c2cccc(OCc3ccccc3)c2)C[C@@H]2CC[C@H]1N2C(=O)NCc1ccc(Br)cc1` gave an inhibition of 30%. Compound `C[C@]12CCC3C(CC[C@H]4C[C@@H](O)CC[C@]34C)C1CC[C@@H]2O` (stereo not given in full) has an inhibition of -19.5%. With `CC(=O)NC(=O)NC(C)Cc1ccccc1` (stereo not given) the inhibition was -9.41%. Work on `N=c1ccccn1Cc1ccccc1` yielded an inhibition of 1.97%. For `O=C(O)C1CSC(c2cccnc2)N1` (stereo not given), the inhibition was -4.58%. `COC(=O)C1=C(c2ccc(Cl)c(C(F)(F)F)c2)C[C@@H]2CC[C@H]1N2C(=O)NC1CC1` gave an inhibition of -14.7%.

From PubChem BioAssay AID2717 (Broad Institute, 2010)
